Results reported in PubChem BioAssay.
Records with an inconclusive call do not appear. Activity calls are given as the source filed them.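 The calls were made as follows, unless noted: active = normalized viability below 100% at a tested concentration; inactive = the rest.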

Columns and labels:
[1] = Wnt pathway potentiators raising nuclear beta-catenin – imaging, WNT3A-conditioned medium, mouse C2C12, NPC library, primary screen (AID 1117326; in the data active = nuclear beta-catenin stimulation mostly above about 4.2%, no sharp cut-off; inactive = mostly below about 10%); details: stronger effect = higher value
[2] = stimulators of insulin release from INS-1E, primary screen, cell-based, 5 mM glucose, NPC library (AID 1117329;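 active = compound raises insulin release from rat beta cells at 5 mM glucose, no numeric limit stated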); details: rat INS-1E insulin secretion, at 10 µM, stronger effect = higher value
[3] = growth inhibition of GSK3B-pretreated HCT116 cells – cell-based, CellTiter-Glo, 0.2 to 20 µM (AID 1117336;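 active = compounds lowering colon cancer cell viability after pretreatment blocking the GSK3B kinase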); details: HCT116 viability after GSK3B inhibitor, at 20 µM, stronger effect = higher value
[4] = inhibition of endothelial tube formation, primary screen, imaging, VEGF stimulated, CD31 staining, tube area, NPC library (AID 1117340;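 active = compound that reduces growth-factor-driven endothelial tube area in a mixed cell culture, no cutoff stated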); details: VEGF-stimulated ADSC/ECFC co-culture, at 10 µM, stronger effect = higher value
[5] = GLP1 release stimulators, primary, NCI-H716, NPC library (AID 1117341;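 active = compound raises GLP1 secretion from the human gut endocrine cells, with no numeric limit stated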); details: NCI-H716 cells, at 10 µM, stronger effect = higher value
[6] = HCT116 colon cancer cell growth inhibition, primary screen, CellTiter-Glo luminescence, NPC library (AID 1117342;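 active = compounds that lower survival of HCT116 colon cancer cells in the luminescence readout, no numeric limit stated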); details: at 20 µM (top of the series)
[7] = reduced SW480 viability measured with CellTiter-Glo, NPC library, primary (AID 1117343;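 active = compounds that lower viability of the colon cancer cells in the luminescence readout, with no numeric limit stated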); details: CellTiter-Glo luminescence; at 20 µM (top of the series) unless noted
[8] = NPC library primary testing for decreased DLD-1 cell viability via CellTiter-Glo (AID 1117346;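 active = compounds that lower survival of DLD-1 colon cancer cells in the luminescence readout, no cutoff given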); details: DLD-1 viability, CellTiter-Glo luminescence; at 20 µM (top of the series)
[9] = viability loss in pontine glioma line – cell-based, SU-DIPG-XVII, MIPE5.0, CellTiter-Glo, qHTS, dose response (AID 1347060; cut-off not given, nearly all actives have AC50 up to about 26 µM;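 as to AC50: cells exposed to compound for 48 hours before viability readout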); details: CellTiter-Glo ATP luminescence
[10] = viability loss in pontine glioma line – cell-based, SU-DIPG-XIII, MIPE4.0, CellTiter-Glo, qHTS, dose response (AID 1347061; cut-off not given, nearly all actives have AC50 up to about 37 µM;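 also: cells exposed to compound for 48 hours before readout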); details: CellTiter-Glo ATP luminescence
[11] = growth inhibition of DIPG cells – cell-based, MIPE4.0 library, CellTiter-Glo luminescence, qHTS (AID 1347066; cut-off not given, nearly all actives have AC50 up to about 30 µM;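 also: cells exposed to compound for 48 hours before readout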); details: SU-DIPG-VI viability, CellTiter-Glo ATP luminescence
[12] = growth inhibition of DIPG cells – cell-based, MIPE5.0 library, qHTS (AID 1347068; cut-off not given, nearly all actives have IC50 up to about 30 µM;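 as to IC50: cells exposed to compound for 48 hours before viability readout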); details: SU-DIPG-XXV viability
[13] = drug combination growth inhibition, ovarian cancer – cell-based, oncology-focused library, rucaparib conditional, profiling panel (AID 1508598); details: patient-derived ovarian cancer cells, CellTiter-Glo viability, 144 h, stronger effect = lower value
[14] = tested on: Aerobactin synthetase IucA (Klebsiella pneumoniae); test: inhibition of K. pneumoniae IucA enzyme – biochemical, Tocris library, absorbance (AID 1345561; call rule not given here;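 also: 100% = enzyme without compound and 0% = no enzyme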); details: purified IucA enzyme assay, absorbance (OD) read-out; stronger effect = lower value;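 tested at 8 µM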
[15] = viability loss with induced miR-34 in A549 – imaging, A549 dox-inducible miR-34, nuclei and caspase counts, primary screen (AID 1347080;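 active = compounds whose cell count with miR-34 switched on is under 0.7 times the count with it off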); details: A549 miR-34 inducible, Hoechst nuclei count, 48 h
[16] = galactose survival enhancers in mitochondrial complex I cybrids – cell-based, galactose medium, ATP luminescence, primary screen (AID 1645843;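 active = z-score of at least 1.8 in each of two replicates, scored against plate mean and spread of sample wells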;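 also: positive z means more ATP and so rescue of galactose-driven cybrid death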); details: complex I mutant cybrid cells, 72 h, stronger effect = higher value
[17] = target: NAD(+) hydrolase SARM1 (Homo sapiens) (UniProt Q6SZW1); test: blocking NAD cleavage by SARM1 SAM-TIR – cell lysate, NAD-Glo luminescence (AID 1508614;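 active = compound whose remaining NAD level is above about 45 nM, limit read from the data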;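 also: higher remaining NAD means stronger inhibition of SARM1 NADase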); details: SAM-TIR HEK293T lysate NADase, at 1 µM, stronger effect = higher value
NAD(+) hydrolase SARM1 (Homo sapiens), sequence (Q6SZW1 whole entry, looked up): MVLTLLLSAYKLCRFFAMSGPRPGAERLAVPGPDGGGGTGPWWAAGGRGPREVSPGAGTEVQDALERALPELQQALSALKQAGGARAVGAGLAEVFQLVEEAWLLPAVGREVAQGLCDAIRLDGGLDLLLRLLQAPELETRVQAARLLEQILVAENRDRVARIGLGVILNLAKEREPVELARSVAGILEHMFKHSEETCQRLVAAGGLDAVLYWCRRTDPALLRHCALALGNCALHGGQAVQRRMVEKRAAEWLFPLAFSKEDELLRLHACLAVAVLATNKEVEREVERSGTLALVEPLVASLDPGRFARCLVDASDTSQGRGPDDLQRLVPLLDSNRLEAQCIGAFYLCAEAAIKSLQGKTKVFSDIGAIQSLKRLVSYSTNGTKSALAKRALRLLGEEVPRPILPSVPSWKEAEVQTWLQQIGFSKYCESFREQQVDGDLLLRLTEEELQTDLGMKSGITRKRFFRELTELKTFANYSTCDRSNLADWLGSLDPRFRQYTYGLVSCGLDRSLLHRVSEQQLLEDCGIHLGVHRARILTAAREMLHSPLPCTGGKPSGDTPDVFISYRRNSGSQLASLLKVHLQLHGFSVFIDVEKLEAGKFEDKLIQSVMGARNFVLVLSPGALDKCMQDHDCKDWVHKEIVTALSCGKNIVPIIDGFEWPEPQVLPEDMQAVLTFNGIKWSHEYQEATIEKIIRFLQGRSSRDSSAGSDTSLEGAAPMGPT

CC(C)C[C@H](NC(=O)[C@H](Cc1ccccc1)NC(=O)c1cnccn1)B(O)O
inactive: insulin secretion stimulation [2] 2.1% | GLP1 secretion stimulation [5] 1.6% | viability ([13]; at 0.000305 µM, OCI-C5x cells, with rucaparib 10 µM, 100% = cells with rucaparib alone) 114% | viability ([13]; at 0.000305 µM, OCI-C5x cells, without rucaparib) 117% | viability ([13]; at 0.00122 µM, OCI-C5x cells, with rucaparib 10 µM, 100% = cells with rucaparib alone) 114% | viability ([13]; at 0.00122 µM, OCI-C5x cells, without rucaparib) 113% | viability ([13]; at 0.00488 µM, OCI-C5x cells, with rucaparib 10 µM, 100% = cells with rucaparib alone) 119% | viability ([13]; at 0.00488 µM, OCI-C5x cells, without rucaparib) 115% | viability ([13]; at 0.00488 µM, OCI-P5x cells, with rucaparib 20 µM, 100% = cells with rucaparib alone) 102%
137%: nuclear beta-catenin stimulation ([1]; stimulation, at 2 µM)
active: nuclear beta-catenin stimulation ([1]; at 10 µM) 132% | viability decrease [3] 99% | tube area decrease [4] 107% | inhibition of viability [6] 100% | viability decrease (inhibition) [7] 132% | viability decrease (inhibition) [8] 95.4% | AC50 [9] 20.9 nM | AC50 [10] 2090 nM | AC50 [11] 26.4 nM | IC50 [12] 26.3 nM | viability ([13]; at 0.000305 µM, OCI-P5x cells, with rucaparib 20 µM, 100% = cells with rucaparib alone) 85.1% | viability ([13]; at 0.000305 µM, OCI-P5x cells, without rucaparib) 23.5% | viability ([13]; at 0.00122 µM, OCI-P5x cells, with rucaparib 20 µM, 100% = cells with rucaparib alone) 85.3% | viability ([13]; at 0.00122 µM, OCI-P5x cells, without rucaparib) 28.3% | viability ([13]; at 0.00488 µM, OCI-P5x cells, without rucaparib) 94.3% | viability ([13]; at 0.0195 µM, OCI-C5x cells, with rucaparib 10 µM, 100% = cells with rucaparib alone) 38.9% | viability ([13]; at 0.0195 µM, OCI-C5x cells, without rucaparib) 15.9% | viability ([13]; at 0.0195 µM, OCI-P5x cells, with rucaparib 20 µM, 100% = cells with rucaparib alone) 5.88% | viability ([13]; at 0.0195 µM, OCI-P5x cells, without rucaparib) 1.5% | viability ([13]; at 0.0781 µM, OCI-C5x cells, with rucaparib 10 µM, 100% = cells with rucaparib alone) 2.87% | viability ([13]; at 0.0781 µM, OCI-C5x cells, without rucaparib) 2.36% | viability ([13]; at 0.0781 µM, OCI-P5x cells, with rucaparib 20 µM, 100% = cells with rucaparib alone) 1.94% | viability ([13]; at 0.0781 µM, OCI-P5x cells, without rucaparib) 1.08% | viability ([13]; at 0.313 µM, OCI-C5x cells, with rucaparib 10 µM, 100% = cells with rucaparib alone) 2.19% | viability ([13]; at 0.313 µM, OCI-C5x cells, without rucaparib) 1.67% | viability ([13]; at 0.313 µM, OCI-P5x cells, with rucaparib 20 µM, 100% = cells with rucaparib alone) 1.91% | viability ([13]; at 0.313 µM, OCI-P5x cells, without rucaparib) 0.96% | viability ([13]; at 1.25 µM, OCI-C5x cells, with rucaparib 10 µM, 100% = cells with rucaparib alone) 1.59% | viability ([13]; at 1.25 µM, OCI-C5x cells, without rucaparib) 1.6% | viability ([13]; at 1.25 µM, OCI-P5x cells, with rucaparib 20 µM, 100% = cells with rucaparib alone) 1.8% | viability ([13]; at 1.25 µM, OCI-P5x cells, without rucaparib) 0.86% | viability ([13]; at 5 µM, OCI-C5x cells, with rucaparib 10 µM, 100% = cells with rucaparib alone) 1.34% | viability ([13]; at 5 µM, OCI-C5x cells, without rucaparib) 1.65% | viability ([13]; at 5 µM, OCI-P5x cells, with rucaparib 20 µM, 100% = cells with rucaparib alone) 1.02% | viability ([13]; at 5 µM, OCI-P5x cells, without rucaparib) 0.609%

CCOC(=O)[C@H](CCc1ccccc1)N[C@@H](C)C(=O)N1Cc2cc(OC)c(OC)cc2C[C@H]1C(=O)O
1.6%: nuclear beta-catenin stimulation ([1]; stimulation, at 2 µM)
1.79: fold change ([15]; measured here: relative caspase fold change +Dox/-Dox)
active: tube area decrease [4] 78.4%
7700: cell count ([15]; measured here: total cells with miR-34 induction, stronger effect = lower value)
8220: cell count ([15]; measured here: total cells without miR-34 induction)
inactive: nuclear beta-catenin stimulation ([1]; at 10 µM) -0.5% | insulin secretion stimulation [2] 0.3% | viability decrease [3] -1.4% | GLP1 secretion stimulation [5] 0.3% | inhibition of viability [6] 6.7% | viability decrease (inhibition) [7] -2.3% | viability decrease (inhibition) [8] 3.7% | remaining activity [14] 110% | fold change ([15]; stronger effect = lower value, cell number ratio, induced over uninduced) 0.937 | z-score [16] -0.04

CCCCCOC(=O)Nc1nc(=O)n([C@@H]2O[C@H](C)[C@@H](O)[C@H]2O)cc1F
inactive: nuclear beta-catenin stimulation ([1]; at 10 µM) 0.5% | insulin secretion stimulation [2] -0.1% | viability decrease [3] -9.5% | tube area decrease [4] 5.3% | GLP1 secretion stimulation [5] -0.5% | inhibition of viability [6] 0.7% | viability decrease (inhibition) [7] -2% | viability decrease (inhibition) [8] -8.6% | outcome [9] | outcome [10] | outcome [11] | outcome [12] | remaining NAD [17] 10 nM
-1.4%: nuclear beta-catenin stimulation ([1]; stimulation, at 2 µM)
